High-throughput results as filed in PubChem.
This is a sample that favours compounds with a hit; in the whole collection about 1.3% have one here.
SRC3 inh = inhibitors of human steroid receptor coactivator 3 (SRC3). Q9Y6Q9. HEK293 GAL4-SRC3 luciferase reporter, luminescence. inhibition, % at 3.6 µM. 360,000 tested, 0.17% active. AID 588352;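 active = inhibition above a per-campaign cutoff, the mean of all compounds plus 3 SD, cut at about 60% in these data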;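 note: 0% = DMSO-treated cells and 100% = gossypol-treated cells at 36 µM; higher means less SRC3-driven luciferase light from the GAL4 reporter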
NCOA2 inhibitor = inhibits human steroid receptor coactivator 2; Q15596; HEK293 GAL4-SRC2 luciferase reporter, luminescence; inhibition, % at 9 µM; 370,000 tested, 0.17% active; AID 651957;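 active = inhibition above the mean inhibition of all tested compounds plus 3 SD, set per campaign, cut at about 52% in these data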;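 note: 0% = DMSO treated cells and 100% = cells given Gossypol at 36 µM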
Gli-Sufu antag = antagonists of Gli-Sufu signaling. AID 588413. 340,000 tested, 0.74% active. inhibition, % at 5 µM. Sufu-KO-LIGHT fibroblasts, Gli luciferase reporter luminescence;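 active = inhibition above about 55%, limit read from the data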;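 note: 0% = DMSO-treated cells and 100% = wells with medium but no cells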
COUP-TFII inh = NR2F2 (human) inhibition, primary screen; P24468; HEK293T NGFI-A luciferase reporter, luminescence; inhibition, % at 8.6 µM; 370,000 tested, 0.7% active; AID 686940;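 active = inhibition above a per-plate cutoff, mean inhibition of test wells between control levels plus 3 SD, cut at about 38% in these data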;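 note: cells cotransfected with COUP-TFII expression vector driving the NGFI-A reporter; 0% = median of COUP-TF2 test wells and 100% = reporter-only cells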
LRH-1 inv ag = inverse agonists of human LRH-1 (NR5A2) | O00482 | HEK293T StAR-luciferase reporter, LRH-1 transfected, 24 h | inhibition, % at 3.6 µM | 360,000 tested, 0.13% active | AID 602396;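 active = inhibition above the mean inhibition of all tested compounds plus 3 SD, cut at about 73% in these data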;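 note: 0% = DMSO wells and 100% = reporter-only cells lacking LRH-1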
SRC1 inh = human NCOA1 inhibition. Q15788. HEK293 GAL4-SRC1 luciferase reporter, luminescence. inhibition, % at 3.6 µM. 360,000 tested, 0.12% active. AID 588354;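 active = inhibition above the campaign mean plus 3 SD, with each screening campaign given its own cutoff, cut at about 60% in these data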;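 note: 0% = DMSO treated cells and 100% = gossypol at 36 µM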
Target sequence (Q15788 whole entry, looked up, the tested form may be a part): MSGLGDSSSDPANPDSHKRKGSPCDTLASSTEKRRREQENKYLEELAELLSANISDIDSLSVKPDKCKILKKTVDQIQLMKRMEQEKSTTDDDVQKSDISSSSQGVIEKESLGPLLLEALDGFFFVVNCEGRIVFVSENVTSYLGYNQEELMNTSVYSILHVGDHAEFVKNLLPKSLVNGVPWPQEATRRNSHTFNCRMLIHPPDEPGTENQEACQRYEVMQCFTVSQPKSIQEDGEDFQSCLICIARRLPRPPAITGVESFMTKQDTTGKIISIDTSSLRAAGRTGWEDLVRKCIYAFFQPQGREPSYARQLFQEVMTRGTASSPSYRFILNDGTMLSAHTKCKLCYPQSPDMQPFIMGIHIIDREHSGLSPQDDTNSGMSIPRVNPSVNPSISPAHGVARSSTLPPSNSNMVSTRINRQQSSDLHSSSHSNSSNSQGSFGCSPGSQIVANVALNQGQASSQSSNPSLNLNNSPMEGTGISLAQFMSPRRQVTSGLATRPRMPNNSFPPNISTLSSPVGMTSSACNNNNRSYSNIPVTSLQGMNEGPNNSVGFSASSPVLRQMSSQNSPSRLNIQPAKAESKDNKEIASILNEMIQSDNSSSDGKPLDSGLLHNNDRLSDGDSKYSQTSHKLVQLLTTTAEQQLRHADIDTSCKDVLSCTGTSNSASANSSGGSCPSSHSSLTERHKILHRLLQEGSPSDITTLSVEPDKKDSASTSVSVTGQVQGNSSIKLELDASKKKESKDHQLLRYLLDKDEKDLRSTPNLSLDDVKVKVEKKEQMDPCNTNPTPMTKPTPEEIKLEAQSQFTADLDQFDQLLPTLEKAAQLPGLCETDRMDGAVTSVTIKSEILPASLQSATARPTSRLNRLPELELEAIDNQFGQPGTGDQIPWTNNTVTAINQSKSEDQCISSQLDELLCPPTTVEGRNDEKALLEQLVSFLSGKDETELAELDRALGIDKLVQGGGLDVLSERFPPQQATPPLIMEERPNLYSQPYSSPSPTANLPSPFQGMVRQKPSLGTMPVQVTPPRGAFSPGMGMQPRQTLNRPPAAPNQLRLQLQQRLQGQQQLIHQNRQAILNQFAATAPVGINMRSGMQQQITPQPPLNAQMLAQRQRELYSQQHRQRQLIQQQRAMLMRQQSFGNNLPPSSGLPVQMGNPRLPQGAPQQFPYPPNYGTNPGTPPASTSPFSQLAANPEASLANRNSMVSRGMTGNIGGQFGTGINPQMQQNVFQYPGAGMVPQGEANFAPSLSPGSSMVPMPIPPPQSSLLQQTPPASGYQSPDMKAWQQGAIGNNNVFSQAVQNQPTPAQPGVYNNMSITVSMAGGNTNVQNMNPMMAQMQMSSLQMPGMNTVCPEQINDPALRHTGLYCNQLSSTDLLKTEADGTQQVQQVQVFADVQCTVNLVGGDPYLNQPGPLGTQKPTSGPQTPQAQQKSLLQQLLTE
Gli antag conf = confirmation of Gli-SUFU pathway antagonists | Sufu-KO-LIGHT cells, Gli luciferase reporter, luminescence | AID 602428 | inhibition, % at 5 µM | 2,500 tested, 40% active | shares compounds with Gli-Sufu antag;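 active = mean inhibition at 5 µM reaching about 45%, limit read from the data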;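 note: plate controls were DMSO-treated cells for no effect and wells lacking cells for full effect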
SufuKO cytotox = cytotoxic in Gli-SUFU antagonist counter-screen. shares compounds with Gli-Sufu antag. 2,500 tested, 32% active. AID 651994. cytotoxicity, % at 5 µM. Sufu-KO-LIGHT cells cytotoxicity, ATP luminescence;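 active = mean cytotoxicity at 5 µM above about 25%, limit read from the data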;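 note: cells exposed to compound overnight for roughly 16 to 18 hours; plate controls were DMSO wells with cells for no effect and medium without cells for full effect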
Wnt3a cs = counter-screen for Gli-SUFU antagonists: Wnt3a reporter inhibition; shares compounds with Gli-Sufu antag; Wnt-LIGHT cells, Wnt3a-driven luciferase reporter, luminescence; inhibition, % at 6.25 µM; 2,500 tested, 20% active;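 active = mean inhibition above about 25%, limit read from the data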
Starred values were filed as active, the others as inactive; nt = no result shown.

SMILES	SRC3 inh	NCOA2 inhibitor	Gli-Sufu antag	COUP-TFII inh	LRH-1 inv ag	SRC1 inh	Gli antag conf	SufuKO cytotox	Wnt3a cs
CN(C)c1ccc(/C=C/c2ccncc2)cc1	-71	-75	-56	-15	-107	-72	nt	nt	nt
COc1c(Cl)cc(Cl)cc1/C=N/NC(=O)c1nnn(-c2nonc2N)c1CN1CCC(C)CC1	3	3	-5	11	-8	-10	nt	nt	nt
CCN(c1ccccc1)S(=O)(=O)c1ccc(C(=O)Nc2cccc(NC(C)=O)c2)cc1	15	1	-1	7	-8	-14	nt	nt	nt
CCc1ccc(CCNC(=O)OC2CC3CC2[C@H]2CCCCN2[C@H]3C)cc1 (stereo partly specified)	nt	-21	nt	8	nt	nt	nt	nt	nt
CC(C)CCOC(=O)C[N+](C)(C)CCOC1CC2CCC1(C)C2(C)C (stereo unspecified)	16	11	77*	8	35	-3	73*	23	23
Cc1cc(C)n2nc(N)c(N=Nc3ccc(Cl)cc3)c2n1	18	5	81*	3	-10	-7	28	16	-37
COc1ccc(OC)c(C(=O)CSc2nnc(SCc3cccc4ccccc34)s2)c1	nt	14	nt	5	nt	nt	nt	nt	nt
CCc1cc(C(=O)NC2CCCN(Cc3ccccc3F)C2)n(C)n1 (stereo unspecified)	1	15	65*	35	11	11	45	15	5
O=C(CCN1CCN(C/C=C/c2ccccc2)CC1)Nc1ccc(Cl)cc1	-6	8	55	10	-6	-7	15	24	-32
CCC(C)OC(=O)C[N+](C)(C)CCOC1CC2CCC1(C)C2(C)C (stereo unspecified)	24	-22	73*	11	18	26	71*	36*	9
COC(=O)C[C@@H]1CC[C@@H]2[C@H](COc3ccc(NC(=O)c4ccc(F)c(F)c4)cc3C(=O)N2C)O1	nt	11	nt	4	nt	nt	nt	nt	nt
Cc1cc(/C=c2/sc3nc4ccccc4n3c2=O)c(C)n1-c1ccccn1	90*	79*	86*	101*	79*	88*	94*	29*	104*
CCn1cc(CN2CCC(n3nccc3NC(=O)CCc3ccccc3)CC2)cn1	3	-9	84*	5	-15	0	34	12	9
O=C(Nc1ccccc1)OCCN1CCCC12CCC(c1ccccc1)CC2 (stereo unspecified)	nt	nt	nt	-9	nt	nt	nt	nt	nt
COC(=O)[C@]12C[C@H](CC(=O)NCCCCc3ccccc3)C(=O)N(Cc3ccc(Cl)cc3Cl)C1=C[C@H](COCc1ccccc1)O[C@@H]2C	nt	-28	nt	8	nt	nt	nt	nt	nt
O=C(O)c1ccc(-c2ccc(O)c(F)c2)cc1	4	3	53	-4	18	13	18	-4	-7
CCN(CC)C(=O)CC[C@H]1CC[C@]2(CCCN(S(=O)(=O)c3ccccc3)C2)O1	nt	-11	nt	8	nt	nt	nt	nt	nt
CC(=O)/C=C1\N(C)c2ccc(C)cc2C1(C)C	10	2	61*	5	-4	-1	61*	29*	30*
C/C(=C\c1ccccc1F)C(=O)c1c(C)cc(C)[nH]c1=O	-3	5	6	15	14	-13	nt	nt	nt
COC(=O)[C@]12C[C@H](CC(=O)N3CCN(C(=O)C4CC4)CC3)C(=O)N(Cc3cccc4ccccc34)C1=C[C@H](C(C)(C)C)O[C@@H]2C	nt	14	nt	20	nt	nt	nt	nt	nt
O=C(c1ccc(OC2CCN(Cc3ccc(F)cc3)CC2)cc1)N1CCCC1	2	11	55*	-8	15	2	16	8	11
COc1ccc(NC(=O)CSc2nc3ccccc3c(=O)[nH]2)cc1S(N)(=O)=O	-28	6	57*	-34	-21	1	2	-9	-16
CN1CCN(/C=N/c2sc3c(c2C#N)CCCCC3)CC1	-60	-88	80*	-21	-84	-82	-31	7	-196
CC(C)(C)NC(=O)C(=O)NNC(=O)c1cccc(F)c1	-29	-29	84*	-26	-30	-29	-1	9	-28
OC(c1ccccc1)(c1ccccc1)C1CCN(CCCOc2ccc(OC(F)(F)F)cc2)CC1	nt	4	nt	7	nt	nt	nt	nt	nt
SMILES	SRC3 inh	NCOA2 inhibitor	Gli-Sufu antag	COUP-TFII inh	LRH-1 inv ag	SRC1 inh	Gli antag conf	SufuKO cytotox	Wnt3a cs
COc1ccc(-n2cccc2/C=C2/NC(=O)N(c3cccc(Cl)c3)C2=O)cc1	-8	-44	-7	-4	-50	-54	nt	nt	nt
N#CC1=C(N)N2C(=C(C#N)C1c1cccc(Br)c1)Nc1ccccc12 (stereo unspecified)	12	10	47	-5	5	9	nt	nt	nt
CCc1nnc2n1N=C(c1ccc(Br)cc1)CS2	-4	4	1	10	-14	3	nt	nt	nt
Cc1ccsc1/C=N/n1c(-c2ccncc2)n[nH]c1=S	11	1	56*	2	7	7	10	7	1
COc1ccc(-c2nc(CS(=O)(=O)CC(=O)NCCCN3CCN(C)CC3)c(C)o2)cc1	4	-26	53	8	-19	8	11	10	-2
COc1ccc(-n2c(COc3ccc(C)cc3)nnc2SCC(=O)c2ccc(-c3ccccc3)cc2)cc1	nt	6	nt	8	nt	nt	nt	nt	nt
COc1ccc(CN(C2CCCC2)S(=O)(=O)c2ccc(-n3cnnn3)cc2)cc1	2	18	58*	15	0	8	14	11	1
CCOC(=O)c1c(N)sc(C(O)(C(F)(F)F)C(F)(F)F)c1-c1ccc(F)cc1	13	-1	53	0	9	1	6	5	-56
COC(=O)C12C=C3CC(C)=C3C(=O)N1Cc1[nH]c3ccccc3c1C2 (stereo unspecified)	nt	-11	nt	-8	nt	nt	nt	nt	nt
Cn1c(=O)c2c(nc(NCCOc3ccc(C(C)(C)C)cc3)n2C)n(C)c1=O	11	16	64*	-6	18	-2	47*	8	7
Cc1cc(-c2ccc(C(C)C)c(S(=O)(=O)N3CCOc4ccccc43)c2)on1	5	-7	4	9	4	-6	nt	nt	nt
O=S1(=O)c2ccc(N3CCN(Cc4ccccc4F)CC3)cc2Oc2ccccc2CN1Cc1cn(Cc2ccc(C(F)(F)F)cc2)nn1	nt	19	nt	3	nt	nt	nt	nt	nt
CSc1nnc(Cn2c(=O)sc3ccccc32)n1-c1ccccc1C	-16	7	52	17	-3	-28	24	0	-4
CC(C)N1Cc2nnn(Cc3ccccc3)c2-c2ccccc2S1(=O)=O	nt	11	nt	3	nt	nt	nt	nt	nt
N#C/C(=C\c1ccc(-c2ccc([N+](=O)[O-])cc2)o1)C(=O)Nc1nc(-c2cccs2)cs1	2	-9	70*	-6	2	-16	80*	21	44*
